Source: the supplement of paper PMC4466140

How the values were obtained:
Assay in all cases: SPOT peptide array binding signal intensity (averaged, normalized) (arbitrary units (background-subtracted, floor 0; scale differs between SH3 domains)); higher = stronger binding of the SH3 domain to the peptide
CaNbp2 = biological target: CaNbp2
Summary of the method: (§1)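 Binding signal refers to normalized, background-subtracted spot intensity averaged over replicates, expressed in arbitrary units that differ between domains. GST-fused SH3 domains from four yeast species were incubated at 10 μg/ml overnight at 4°C on cellulose membranes of synthetic 15-mer peptides with cysteines replaced by serines. Bound protein was detected with anti-GST antibody, an HRP anti-mouse secondary and luminol, and quantified with Genespotter.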

CaRvs167 = biological target: CaRvs167
Summary of the method: as §1

CaRvs167-3 = biological target: CaRvs167-3
Summary of the method: as §1

CaSho1 = biological target: CaSho1
Summary of the method: as §1

CaSla1-D1-D2 = biological target: CaSla1-D1-D2
Summary of the method: as §1

CaSla1-D3 = biological target: CaSla1-D3
Summary of the method: as §1

ScAbp1 = biological target: ScAbp1
Summary of the method: as §1

ScBbc1 = biological target: ScBbc1
Summary of the method: as §1

ScBem1-D1 = biological target: ScBem1-D1
Summary of the method: as §1

ScBzz1-D1 = biological target: ScBzz1-D1
Summary of the method: as §1

ScBzz1-D2 = biological target: ScBzz1-D2
Summary of the method: as §1

ScCyk3 = biological target: ScCyk3
Summary of the method: as §1

ScFus1 = biological target: ScFus1
Summary of the method: as §1

ScHof1 = biological target: ScHof1
Summary of the method: as §1

ScHse1 = biological target: ScHse1
Summary of the method: as §1

ScLsb1 = biological target: ScLsb1
Summary of the method: as §1

ScLsb2 = biological target: ScLsb2
Summary of the method: as §1

ScLsb3 = biological target: ScLsb3
Summary of the method: as §1

ScLsb4 = biological target: ScLsb4
Summary of the method: as §1

ScMyo3 = biological target: ScMyo3
Summary of the method: as §1

ScMyo5 = biological target: ScMyo5
Summary of the method: as §1

ScNbp2 = biological target: ScNbp2
Summary of the method: as §1

ScPex13 = biological target: ScPex13
Summary of the method: as §1

ScRvs167 = biological target: ScRvs167
Summary of the method: as §1

ScSho1 = biological target: ScSho1
Summary of the method: as §1

ScSla1-D1-D2 = biological target: ScSla1-D1-D2
Summary of the method: as §1

ScSla1-D3 = biological target: ScSla1-D3
Summary of the method: as §1

SpAbp1-D1 = biological target: SpAbp1-D1
Summary of the method: as §1

SpBbc1 = biological target: SpBbc1
Summary of the method: as §1

SpBzz1-D1 = biological target: SpBzz1-D1
Summary of the method: as §1

SpBzz1-D2 = biological target: SpBzz1-D2
Summary of the method: as §1

SpCyk3 = biological target: SpCyk3
Summary of the method: as §1

SpHof1 = biological target: SpHof1
Summary of the method: as §1

SpHof1-2 = biological target: SpHof1-2
Summary of the method: as §1

SpHof1-3 = biological target: SpHof1-3
Summary of the method: as §1

SpHse1 = biological target: SpHse1
Summary of the method: as §1

SpLsb1 = biological target: SpLsb1
Summary of the method: as §1

SpLsb4 = biological target: SpLsb4
Summary of the method: as §1

SpMyo1 = biological target: SpMyo1
Summary of the method: as §1

SpNbp2 = biological target: SpNbp2
Summary of the method: as §1

SpPex13 = biological target: SpPex13
Summary of the method: as §1

SpRvs167 = biological target: SpRvs167
Summary of the method: as §1

SpSla1-D1-D2 = biological target: SpSla1-D1-D2
Summary of the method: as §1

SpSla1-D3 = biological target: SpSla1-D3
Summary of the method: as §1

Binder: DKKTKPTPPPKPSHL
- SPOT peptide array binding signal intensity (CaNbp2): ≤ 0
- SPOT peptide array binding signal intensity (CaRvs167): 0.333
- SPOT peptide array binding signal intensity (CaRvs167-3): 3.5
- SPOT peptide array binding signal intensity (CaSho1): 24
- SPOT peptide array binding signal intensity (CaSla1-D1-D2): ≤ 0
- SPOT peptide array binding signal intensity (CaSla1-D3): ≤ 0
- SPOT peptide array binding signal intensity (ScAbp1): 2120
- SPOT peptide array binding signal intensity (ScBbc1): ≤ 0
- SPOT peptide array binding signal intensity (ScBem1-D1): ≤ 0
- SPOT peptide array binding signal intensity (ScBzz1-D1): 1
- SPOT peptide array binding signal intensity (ScBzz1-D2): 46.5
- SPOT peptide array binding signal intensity (ScCyk3): ≤ 0
- SPOT peptide array binding signal intensity (ScFus1): 1
- SPOT peptide array binding signal intensity (ScHof1): 1.5
- SPOT peptide array binding signal intensity (ScHse1): 16.5
- SPOT peptide array binding signal intensity (ScLsb1): ≤ 0
- SPOT peptide array binding signal intensity (ScLsb2): ≤ 0
- SPOT peptide array binding signal intensity (ScLsb3): 1270
- SPOT peptide array binding signal intensity (ScLsb4): ≤ 0
- SPOT peptide array binding signal intensity (ScMyo3): 0.5
- SPOT peptide array binding signal intensity (ScMyo5): ≤ 0
- SPOT peptide array binding signal intensity (ScNbp2): 4
- SPOT peptide array binding signal intensity (ScPex13): 138
- SPOT peptide array binding signal intensity (ScRvs167): ≤ 0
- SPOT peptide array binding signal intensity (ScSho1): 280
- SPOT peptide array binding signal intensity (ScSla1-D1-D2): ≤ 0
- SPOT peptide array binding signal intensity (ScSla1-D3): 3
- SPOT peptide array binding signal intensity (SpAbp1-D1): 2240
- SPOT peptide array binding signal intensity (SpBbc1): 3.5
- SPOT peptide array binding signal intensity (SpBzz1-D1): 235
- SPOT peptide array binding signal intensity (SpBzz1-D2): ≤ 0
- SPOT peptide array binding signal intensity (SpCyk3): ≤ 0
- SPOT peptide array binding signal intensity (SpHof1): 0.75
- SPOT peptide array binding signal intensity (SpHof1-2): 6.5
- SPOT peptide array binding signal intensity (SpHof1-3): 86
- SPOT peptide array binding signal intensity (SpHse1): 0.75
- SPOT peptide array binding signal intensity (SpLsb1): 138
- SPOT peptide array binding signal intensity (SpLsb4): ≤ 0
- SPOT peptide array binding signal intensity (SpMyo1): ≤ 0
- SPOT peptide array binding signal intensity (SpNbp2): ≤ 0
- SPOT peptide array binding signal intensity (SpPex13): 1.5
- SPOT peptide array binding signal intensity (SpRvs167): 33.3
- SPOT peptide array binding signal intensity (SpSla1-D1-D2): ≤ 0
- SPOT peptide array binding signal intensity (SpSla1-D3): 1
